{
  "source": "the supplement of paper PMC11383364",
  "note": "Several values for one entry are separate records, joined by “and”; a condition that tells them apart may be missing. Equal entries are not always repeated.",
  "data": [
    {"tested_on": "SUM149", "test": "percent difference in area under dose-response curve of relative cell number, RPMI vs HPLM; higher = drug relatively more effective in HPLM than RPMI (negative = less effective in HPLM)", "conditions": "treatment time: 72 h; dose range: 10-point, 1 nM to 20 µM; media compared: RPMI vs HPLM", "values": [
      {"smiles": "Cc1ccc(-n2nc(C(C)(C)C)cc2NC(=O)Nc2ccc(OCCN3CCOCC3)c3ccccc23)cc1", "percent difference in area under dose-response curve": "-3.95%"},
      {"smiles": "O=C(/C=C/c1ccc2ccccc2n1)c1ccncc1", "percent difference in area under dose-response curve": "7.96%"},
      {"smiles": "CC(C)n1c(/C=C/C(O)CC(O)CC(=O)O)c(-c2ccc(F)cc2)c2ccccc21", "note": "(stereo not drawn) [Fluvastatin_sodium]", "percent difference in area under dose-response curve": "-8.4%"},
      {"smiles": "Cc1cc(Nc2nc(N[C@@H](C)c3ncc(F)cn3)ncc2Cl)[nH]n1", "percent difference in area under dose-response curve": "-7.89%"},
      {"smiles": "CCCCCCCC/C=C\\CCCCCCCC(=O)NCCO", "note": "[Oleylethanolamide]", "percent difference in area under dose-response curve": "2.18%"},
      {"smiles": "Cn1cc(C2=C(c3ccc(Cl)cc3Cl)C(=O)NC2=O)c2ccccc21", "percent difference in area under dose-response curve": "-0.391%"},
      {"smiles": "Cc1cnc(Nc2ccc(OCCN3CCCC3)cc2)nc1Nc1cccc(S(=O)(=O)NC(C)(C)C)c1", "note": "[Fedratinib]", "percent difference in area under dose-response curve": "-9.15%"},
      {"smiles": "O=c1[nH]c(=O)n(C2CCCO2)cc1F", "note": "(stereo not drawn) [Ftorafur]", "percent difference in area under dose-response curve": "-2.37%"},
      {"smiles": "C=CCNC1=C2C[C@@H](C)C[C@H](OC)[C@H](O)[C@@H](C)/C=C(\\C)[C@H](OC(N)=O)[C@@H](OC)/C=C\\C=C(/C)C(=O)NC(=CC1=O)C2=O", "percent difference in area under dose-response curve": "-27.6% and -16.3%"},
      {"smiles": "CC(C)Oc1ccc(C(=O)N[C@H](CNC(=O)CN(C)C)Cc2ccc(-c3cn4cccc([C@H](C)O)c4n3)cc2)cc1Cl", "percent difference in area under dose-response curve": "-23.9%"},
      {"smiles": "C[C@H]1[C@H](OC(=O)CCC(=O)O)O[C@@H]2O[C@@]3(C)CC[C@H]4[C@H](C)CC[C@@H]1[C@@]24OO3", "note": "[Artesunate]", "percent difference in area under dose-response curve": "-1.87%"},
      {"smiles": "COc1cc2ncnc(Nc3ccc(F)c(Cl)c3)c2cc1OCCCN1CCOCC1", "note": "[Gefitinib]", "percent difference in area under dose-response curve": "-2.1%"},
      {"smiles": "CS(=O)(=O)c1cccc(CNc2nc(Nc3ccc4c(c3)CCC(=O)N4)ncc2C(F)(F)F)c1", "percent difference in area under dose-response curve": "-3.53%"}
    ]}
  ]
}
